Measured values: PubChem BioAssay (NCATS)
Inconclusive results are not listed. Entries that show only a call come without a potency. The source made the active and inactive calls. Calls follow the shape of the dose curve; as a rule, active = well fitted inhibition curve with a large enough effect; inconclusive = small, poorly fitted or top-dose-only effect; inactive = flat fitted curve, though single readings scatter.

Assay: BET inhibitor-based combinations targeting novel dependencies in MECOM-rearranged (r) AML: AML-191 cell line (AID 2202236; also: nearly all actives have a fitted effect of over 35% in size)
Details: AML-191 viability, CellTiter-Glo luminescence, 48 h; series mostly up to 46 µM
Method in brief: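 Readout: CellTiter-Glo luminescence. Exposure: 48 h, 11 concentrations, 500 cells/well. Metric: AUC and within-line Z-AUC after DMSO/empty-well normalization.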
Potency is read from the fitted curve at half-maximal effect.

SMILES	Potency
O=C(Nc1ccncc1)C(=O)c1cn(Cc2ccc(Cl)cc2)c2ccccc12	263 nM (active)
O=C(O)C1=CCCN(CCOC(c2ccc(C(F)(F)F)cc2)c2ccc(C(F)(F)F)cc2)C1	inactive
CN1C(=O)COc2c(C(=O)NC3CN4CCC3CC4)cc(Cl)cc21 (stereo unspecified)	inactive
N#CC(O[C@@H]1O[C@H](CO[C@@H]2O[C@H](CO)[C@@H](O)[C@H](O)[C@H]2O)[C@@H](O)[C@H](O)[C@H]1O)c1ccccc1 (stereo partly specified)	inactive
C[C@]12COC(=O)C[C@@H]1CC[C@@H]1[C@@H]2CC[C@@]2(C)[C@H]1CC[C@]2(C)O	inactive
O=c1cccc2n1CC1CNC[C@H]2C1	inactive
C/C(O)=C(\C#N)C(=O)Nc1cc(Br)ccc1Br	inactive
C[C@H]1[C@H](O)[C@@H](C)/C=C/C=C/CC/C=C/C=C/C=C/C=C/[C@H](O[C@@H]2O[C@H](C)[C@@H](O)[C@H](N)[C@@H]2O)C[C@@H]2O[C@](O)(C[C@@H](O)[C@H](O)CC[C@@H](O)C[C@@H](O)C[C@@H](O)CC(=O)O[C@H]1C)C[C@H](O)[C@H]2C(=O)O	inactive
C/C=C(\C)C(=O)N[C@@H](c1ccccc1)[C@@H](O)C(=O)O[C@H]1C[C@@]2(O)[C@@H](OC(=O)c3ccccc3)[C@@H]3[C@]4(OC(C)=O)CO[C@@H]4C[C@H](O)[C@@]3(C)C(=O)[C@H](OC(C)=O)C(=C1C)C2(C)C	46.8 nM (active)
COC12C(COC(N)=O)C3=C(C(=O)C(C)=C(N)C3=O)N1CC1C2N1C (stereo unspecified)	inactive
CC(N[C@H]1C[C@@H]1c1ccccc1)c1ccc2c(c1)OCCO2 (stereo partly specified)	inactive
